Measured values as given in PubChem BioAssay (NCI).
About 83,000 compounds went through this panel and 20% of them were active in at least one assay; those are over-represented in the sample as a whole.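 Cell lines were cultured in 96-well plates, exposed to a single compound concentration, and assessed for percent growth 48 hours later.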 A number with no mark means an inactive call. Calls of active or inactive are those of the source. Rule for the calls: active = growth percent below 10; inactive = the rest.

Experiments:
Assay in all cases: NCI-60 one-dose screen, 48 h (100 = growth as untreated, 0 = no growth, -100 = all killed)
Conditions in all cases: 10 µM unless noted
NCI-H23 lung = system: NCI-H23 lung
NCI-H226 lung = system: NCI-H226 lung
NCI-H322M lung = system: NCI-H322M lung
HOP-62 NSCLC = system: HOP-62 NSCLC
NCI-H460 lung = system: NCI-H460 lung
A549/ATCC NSCLC = system: A549/ATCC NSCLC
786-0 renal = system: 786-0 renal
COLO 205 colon = system: COLO 205 colon

Row | Structure (SMILES) | growth (NCI-H23 lung) | growth (NCI-H226 lung) | growth (NCI-H322M lung) | growth (HOP-62 NSCLC) | growth (NCI-H460 lung) | growth (A549/ATCC NSCLC) | growth (786-0 renal) | growth (COLO 205 colon)
1 | O=C(Nc1ccc(-n2cc(-c3ccncc3)c(-c3ccc(Cl)c(O)c3)n2)cc1)Nc1cc(C(F)(F)F)cc(C(F)(F)F)c1 | 15.4% | 42% | 41.9% | 14% | 5.79% (active) | 17.6% | -60.1% (active) | -55.2% (active)
2 | Cc1ccc(NC(=O)CCl)cc1Cl | 89.2% | 103% | 97.1% | 98.9% | 105% | 106% | 117% | 122%
3 | COc1ccc(/C=N/c2cc(C(C)(C)C)nn2-c2ccccc2)cc1 | 106% | 89% | 110% | 111% | 97.1% | 101% | 93.7% | 105%
4 | CCCCCCCCCC[N+](C)(C)N | 104% | 92.3% | 97.7% | 95.8% | 111% | 97.6% | 81.9% | 100%
5 | C[C@]12CC[C@H]3[C@@H](CC[C@H]4C[C@@H](O)CC[C@@]43C)[C@@H]1CC(=O)C2 | 99.9% | 100% | 106% | 96.8% | 103% | 100% | 107% | 101%
6 | CC(=O)CC(=O)OC/C=C(/C)CCC=C(C)C | 103% | 101% | 118% | 107% | 109% | 105% | 104% | 109%
7 | O=c1c2c(c3ccccc3n1-c1ccccc1)NC(=S)NC2c1ccc(Cl)cc1 (centres undefined) | 26.7% | 65% | 45.1% | 29.3% | 2.25% (active) | 31.7% | 18.6% | 67.2%
8 | O=C(Nc1ccc(-n2cc(-c3ccncc3)c(-c3ccc(Cl)c(O)c3)n2)cc1)Nc1ccc(Cl)c(C(F)(F)F)c1 | 3.39% (active) | 68.2% | 12% | -7.48% (active) | -29.3% (active) | 6.06% (active) | -44.8% (active) | -66.5% (active)
9 | O=C(CCC(=O)N(CCO)CCO)N(CCO)CCO | 108% | 105% | 96% | 102% | 116% | 105% | 96.4% | 98.4%
10 | COc1cc(/C(=C2/O[C@@H]([C@H]3COC(C)(C)O3)[C@H]3OC(C)(C)O[C@@H]23)c2ccc3c(c2)OCO3)cc(OC)c1OC | 54% | 102% | 85.3% | 63.5% | 57.3% | -14% (active) | -6.92% (active) | 108%
11 | CC(Br)c1nc2ccccc2cc1C(N)=O (centres undefined) | 107% | 106% | 99.9% | 101% | 102% | 97% | 103% | 110%
12 | CC(C)CCCCCOC(=O)c1ccccc1SSc1ccccc1C(=O)OCCCCCC(C)C | 108% | 97.3% | 132% | 99.8% | 108% | 99.2% | 104% | 109%
13 | CCn1cnc(C[C@H](NC(=O)[C@@H](NC(=O)Nc2cc(C(F)(F)F)cc(C(F)(F)F)c2)C(C)(C)C)C(=O)OC)c1 | -84.2% [100 µM] (active) | -49.5% [100 µM] (active) | -96.3% [100 µM] (active) | -95.5% [100 µM] (active) | -57.2% [100 µM] (active) | -80.1% [100 µM] (active) | -83.9% [100 µM] (active) | -80% [100 µM] (active)
14 | COc1cc(-c2nn(-c3ccc(NC(=O)Nc4cc(C(F)(F)F)cc(C(F)(F)F)c4)cc3)cc2-c2ccncc2)ccc1Cl | 8.45% (active) | 18.4% | 6.93% (active) | 12.2% | -20.6% (active) | 12.1% | -41.4% (active) | -89.8% (active)
15 | CCCCCCCCCCCCOC(=N)N(C)C | 107% | 96.2% | 95% | 97% | 99.8% | 91.7% | 96.8% | 100%
16 | C=CN(C)S(C)(=O)=O | 32.2% | 91.2% | 39.5% | 22.6% | 17.8% | 34.5% | 39.5% | 111%
17 | Cc1ccccc1-n1c(C)nc2cc(NC(=O)c3ccc(Cl)cc3)ccc2c1=O | 64.3% | 88.8% | 94.2% | 97.4% | 72.4% | 72.2% | 67.6% | 119%
18 | COc1cc(-c2nn(-c3ccc(NC(=O)Nc4ccc(Cl)c(C(F)(F)F)c4)cc3)cc2-c2ccncc2)ccc1Cl | 2.97% (active) | 17.9% | 39% | 8.98% (active) | -51.7% (active) | 11.9% | -52.3% (active) | -94% (active)
19 | CC(O)CN(CC(C)O)N(CC(C)O)CC(C)O (centres undefined) | 108% | 97.5% | 107% | 101% | 106% | 95.5% | 99.5% | 109%
20 | COCn1c(C(=O)OC)cc2oc(/C=C3/SC(=S)N(N)C3=O)cc21 | 103% | 115% | 77.5% | 122% | 105% | 105% | 96.5% | 110%
21 | S=C(N/N=C/c1cc(Cl)cc(Cl)c1)NC12CC3CC(CC(C3)C1)C2 | 97.8% | 79.6% | 62.2% | 78.2% | 34.4% | 45% | 71% | 68.8%
22 | CN(C)CCOC(=O)C(C)(C)C | 114% | 98% | 107% | 112% | 103% | 101% | 110% | 116%
23 | COc1ccc(C(=O)N2N=C(c3ccc(Br)cc3)CC2c2cn(-c3ccccc3)nc2-c2ccccc2)cc1 (centres undefined) | 42.4% | 88.9% | 78% | 22.6% | 41.8% | 22.8% | 74% | 26.2%
24 | CCC(C)[C@H](NC(=O)Nc1cc(C(F)(F)F)cc(C(F)(F)F)c1)C(=O)N[C@@H](Cc1cn(C)cn1)C(=O)OC (some centres undefined) | -83.2% [100 µM] (active) | -50.6% [100 µM] (active) | -96.8% [100 µM] (active) | -99.2% [100 µM] (active) | -64.5% [100 µM] (active) | -76% [100 µM] (active) | -88.4% [100 µM] (active) | -83.9% [100 µM] (active)
25 | O=C(/C(Br)=C/c1ccccc1)c1ccccc1 | 93.3% | 110% | 107% | 80.3% | 84.9% | 78.6% | -90.5% (active) | -70.8% (active)
26 | COC(=O)CC(=O)C(=O)OC | 103% | 97.7% | 107% | 103% | 104% | 104% | 95.2% | 114%
27 | O=C(Nc1ccc(-n2cc(-c3ccncc3)c(-c3ccc(Cl)c(O)c3)n2)cc1)c1cc(Cl)cc(Cl)c1 | 60.3% | 111% | 60.4% | 22.2% | 14.1% | 41.4% | -39% (active) | 72.9%
28 | CCCCS(=O)(=O)c1cc(Nc2ccc(O)c3c2C(=O)c2ccccc2C3=O)ccc1C | 45.7% | 87.8% | 27.6% | 72.5% | 14.9% | 28.3% | 87.1% | 70.7%
